Source: PubChem (several laboratories)
Sampled rows, rich in hits. Any-hit rate of the full collection: about 8%.
PostGolgi ctrl: yeast control strain growth, post-Golgi counter-screen | inhibition, % at 10 µM | AID 738 | efflux-deficient yeast background strain, growth absorbance A615, 16 h | hit rate 5% among 98,000
PostGolgi yeast: growth inhibition of a yeast mutant, post-Golgi transport screen. post-Golgi transport phenotypic cell assay. inhibition, % at 10 µM. hit rate 0.9% among 98,000. AID 739;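 also: yeast cells grown in 1536-well plates; yeast grown about 18 h at 30C before absorbance read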
Cav3 T inh: human Cav3.2 channel inhibition, primary screen. O95180. Cav3.2-expressing cells, Fluo-4 calcium fluorescence FDSS; active compounds read low. B-score at 10 µM. hit rate 4% among 100,000;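 active = single-dose well whose peak fluorescence ratio is a statistical outlier from its plate by either plate-standardised score or position-corrected B-score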
PTK2B oligo ant: Pyk2 (human) oligomerization antagonism. z-score (the deposit names both 25 µM and 10 µM). Q293 cells, Pyk2 FERM NanoBiT luminescence; active compounds read low. Q14289. AID 1347419. hit rate 0.83% among 99,000;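 active = Z-score of -3 or lower, scaled per plate to the spread of control and sample wells; inactive = z-score above -3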;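 also: negative z-score means lost luminescence so less FERM oligomerization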
Target sequence (Q14289 whole entry, looked up): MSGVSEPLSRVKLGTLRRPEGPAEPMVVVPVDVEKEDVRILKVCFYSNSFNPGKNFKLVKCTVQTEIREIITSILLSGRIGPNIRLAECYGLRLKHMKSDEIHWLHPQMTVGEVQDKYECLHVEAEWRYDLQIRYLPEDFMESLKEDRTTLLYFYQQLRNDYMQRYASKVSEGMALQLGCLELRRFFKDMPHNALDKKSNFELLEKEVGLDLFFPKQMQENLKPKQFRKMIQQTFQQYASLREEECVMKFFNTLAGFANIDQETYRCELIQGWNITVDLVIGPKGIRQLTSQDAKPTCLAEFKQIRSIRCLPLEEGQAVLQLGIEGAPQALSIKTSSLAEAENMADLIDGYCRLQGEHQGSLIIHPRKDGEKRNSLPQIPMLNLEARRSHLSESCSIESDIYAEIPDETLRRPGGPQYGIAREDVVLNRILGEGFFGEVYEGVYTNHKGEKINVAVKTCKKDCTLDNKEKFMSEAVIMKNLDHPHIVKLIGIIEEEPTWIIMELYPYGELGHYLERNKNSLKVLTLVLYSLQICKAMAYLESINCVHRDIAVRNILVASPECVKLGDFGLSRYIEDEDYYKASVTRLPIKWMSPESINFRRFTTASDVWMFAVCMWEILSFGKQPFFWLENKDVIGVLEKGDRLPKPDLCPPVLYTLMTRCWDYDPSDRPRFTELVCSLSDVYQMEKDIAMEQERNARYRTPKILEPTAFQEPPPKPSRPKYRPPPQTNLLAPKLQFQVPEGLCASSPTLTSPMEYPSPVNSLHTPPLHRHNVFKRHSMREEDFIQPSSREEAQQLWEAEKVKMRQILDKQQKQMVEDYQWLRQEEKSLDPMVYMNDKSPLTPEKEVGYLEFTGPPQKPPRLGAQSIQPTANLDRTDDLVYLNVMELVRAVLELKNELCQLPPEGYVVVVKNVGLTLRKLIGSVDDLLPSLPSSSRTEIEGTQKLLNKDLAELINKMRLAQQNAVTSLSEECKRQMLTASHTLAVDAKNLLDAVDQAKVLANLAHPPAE
The depositor's hits bear a star; . = not tested or not shown. Rule as the data show it, unless noted: active = inhibition above about 30%; inactive = the rest.

SMILES | PostGolgi ctrl | PostGolgi yeast | Cav3 T inh | PTK2B oligo ant
COc1ccc(C2C(C(C)=O)=C(O)C(=O)N2c2ccc(Br)cn2)cc1 (configuration not stated) | 6 | -8 | -0.57 | -0.92
CCc1nc(NCCN2CCOCC2)c(C#N)c2c1CCCC2 | 2 | 3 | -0.41 | 0.07
CC(C)N1CC2(c3ccccc3)CN(C(C)C)CC(c3ccccc3)(C1)C2=O | 13 | -1 | -3.4* | -0.31
CCOC(=O)c1c2c(n(C)c1C)C(=O)C(=O)c1ccc(Br)cc1-2 | . | . | 0.35 | -3.5*
CC/C(=C1/C(=O)CC(C)(C)C(C(=O)OC)C1=O)N1CCCC1 (configuration not stated) | 12 | -1 | 1.1 | 0.57
COc1ccc(NC2=C(C)C(=O)CC2)cc1 | 46* | -4 | 0.75 | -0.38
Cc1cc2cc(CCNC(=O)c3c(-c4ccccc4Cl)noc3C)c(=O)[nH]c2cc1C | 4 | 5 | -3.7* | .
COc1cccc(-c2cc(C(=O)N3CCCc4ccccc43)no2)c1 | 35* | 1 | -1.2 | -1.7
CC(=O)N1c2ccccc2C(C)(c2ccccc2)CC1(C)C (configuration not stated) | 15 | -5 | -5* | -0.18
CCC1CCCCN1S(=O)(=O)c1ccc2c(c1)CCN2C(=O)C1CCC1 (configuration not stated) | 68* | 1 | -1.4 | -1.6
CCCN1C(=O)/C(=C/C=C2\N(CC)c3ccccc3C2(C)C)SC1=S | 5 | -2 | -4.5* | -3*
CCOc1cc(NC(=O)C2CC2)c(OCC)cc1NC(=O)c1ccccn1 | 10 | 7 | 0.66 | -3.2*
CCOC(=O)c1cnc(-n2nc(C)cc2C)nc1NCCc1ccccc1 | 39* | 6 | -4.1* | -0.98
CC(=O)Nc1nc2nc(-c3ccccc3)cc(-c3ccccc3)n2n1 | -4 | -4 | 1.1 | -1.4
O=C(Nc1nc(-c2cccs2)cs1)c1ccc(S(=O)(=O)N2CCCCC2)cc1 | 41* | 18 | -6.1* | .
Cc1ccccc1N(CC(=O)N/N=C/c1ccccc1Cl)C(=O)c1ccccc1 | -1 | -1 | 0.024 | -1.8
C=C(C)COc1ccc(-c2nc(N)ncc2-c2ccc(OC)cc2)c(O)c1 | 72* | 5 | -0.29 | .
O=S(=O)(Nc1nc2ccccc2nc1NCc1ccco1)c1ccc(Cl)cc1 | 38* | -8 | -4.8* | 0.65
Cc1noc(C)c1COC(=O)c1cc2c3ccccc3n(C)c2s1 | 37* | -7 | 0.11 | -1.4
CC1(C)C(=O)Nc2ccccc2N1C(=O)COC(=O)c1ccc(Cl)c(S(=O)(=O)NCc2ccccc2)c1 | -1 | -1 | -3.7* | -2.4
Nn1c(SCC(=O)N2CCN(S(=O)(=O)c3ccccc3)CC2)nnc1-c1cccs1 | 3 | 2 | 2.3 | 2
COc1ccc(OC)c(NC(=O)CSc2nc3ccccc3c(=O)n2CCNC(C)=O)c1 | -7 | 4 | 3.6* | 1.2
Cc1cccc(Nc2nc(-c3cccs3)cs2)n1 | . | . | -0.4 | -0.11
CN1CCN(C(=O)Cn2c(=O)oc3cc(S(=O)(=O)NCc4ccccc4)ccc32)CC1 | 8 | 2 | 0.54 | .
O=C(Nc1ccccc1)N1CCCC2CCCCC21 (configuration not stated) | 1 | 30* | -0.94 | -0.07
SMILES | PostGolgi ctrl | PostGolgi yeast | Cav3 T inh | PTK2B oligo ant
O=C(CSc1nc2ccccc2s1)CSc1nc2ccccc2s1 | 3 | -4 | -0.062 | -0.55
CCSCc1nnc(SCC(=O)Nc2nc3ccccc3s2)n1C | 36* | 7 | 0.04 | 0.89
O=C(O)CC1Sc2ccccc2NC1=O (configuration not stated) | -6 | 27 | -0.0093 | -0.21
CCOC(=O)c1ccccc1NC(=O)CSc1nc2ccccc2n1CC(=O)N1CCCC1 | 3 | 2 | -0.1 | 0.31
O=C(CSc1ccccc1)N1CCN(c2ccccc2)CC1 | -7 | -1 | -0.13 | 0.52
O=C(N[C@@H](Cc1ccc(O)cc1)C(=O)O)c1ccncc1 | . | . | -1.5 | .
O=S(=O)(NCc1cccnc1)c1cc(Cl)ccc1Cl | 12 | 0 | 0.35 | -0.45
O=C(C1CCC1)N1CCc2cc(S(=O)(=O)NCc3ccccn3)ccc21 | 2 | -4 | 0.89 | -0.17
CC(C(=O)N1c2ccccc2CCc2ccccc21)n1nnc(-c2ccc(N(C)C)cc2)n1 (configuration not stated) | . | . | -5.5* | -0.69
C=CCn1c(N)c(C(=O)OC(C)(C)C)c2nc3ccccc3nc21 | 10 | 19 | 0.92 | -0.62
CCOC(=O)c1cccc(NC(=O)CN(c2ccc(C)cc2)S(=O)(=O)c2c(C)n[nH]c2C)c1 | 6 | -6 | -1.2 | -3*
COc1ccc(C(c2nnnn2Cc2ccccc2)N2CCN(c3nc4ccccc4s3)CC2)cc1OC (configuration not stated) | . | . | -3.3 | -3.8*
COc1ccc(Cl)cc1NC(=O)CC(C)=O | 8 | -1 | 0.44 | 1.1
COc1ccc(NC(=O)CSc2ncc(-c3ccc(F)cc3)n2Cc2ccco2)cc1 | . | . | 0.082 | -2.2
COC(=O)Cc1cc(=O)[nH]c(Nc2nc3ccccc3o2)n1 | 5 | 0 | 3.5* | -1
CNc1nc(NCCOC23CC4CC(CC(C4)C2)C3)nc(OCC(F)(F)F)n1 | 27 | 3 | -5.4* | -0.15
COc1ccc(C2C(C(C)=O)=C(C)N=c3s/c(=C\c4ccco4)c(=O)n32)c(OC)c1 (configuration not stated) | 23 | -12 | -1.1 | -0.76
COCC(=O)Nc1ccc(C(C)C)cc1 | -4 | 15 | -0.088 | -0.13
O=C(Nc1ccn(Cc2ccccc2F)n1)c1ccc(COc2cccc(Br)c2)cc1 | 8 | -9 | -7.3* | 0.68
CC(=O)N1CN(Cc2ccccn2)Cc2c1sc1c2CCCC1 | 36* | 2 | 0.44 | 0.11
CSCCC(NS(=O)(=O)c1ccc(Cl)cc1)C(=O)OCC(=O)N(C(C)C)C(C)C (configuration not stated) | 12 | -7 | -3.4* | 0.08
Cc1cccc(NC(=O)C2CC(=O)N(c3ccccc3)C2)c1C (configuration not stated) | 4 | 2 | 0.18 | -0.18
N#CCSc1nnc(COc2ccc3ccccc3c2)o1 | 14 | -10 | -0.66 | 0.75
Nc1cccc(-c2nc3ccccc3s2)c1 | 31* | 1 | 0.039 | 0.48
Cc1ccc(-c2nnn(CC(=O)N(CC(=O)NCC3CCCO3)c3ccccc3)n2)o1 (configuration not stated) | 3 | -10 | -0.012 | -0.21
CCn1c(CCn2ccnc2C)n[nH]c1=S | 38* | -4 | -0.61 | 0.21
